Experimental data published in PubChem BioAssay (NCI).
This is part of a sample that, as a whole, favours compounds with a hit. Of some 83,000 tested, about 20% had one in any assay.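 The endpoint reported here, percent growth, reads 100 for growth as untreated, 0 for no net growth and -100 for all cells dead.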 A number with no mark means an inactive call. Activity calls are given as the source filed them. Rule for the calls: active = growth percent below 10; inactive = the rest.

Experiments:
Experiment in all cases: NCI-60 one-dose screen, 48 h (100 = growth as untreated, 0 = no growth, -100 = all killed)
Details in all cases: 10 µM
HT29 colon = test system: HT29 colon
SNB-75 CNS = test system: SNB-75 CNS
SNB-19 CNS = test system: SNB-19 CNS
U251 CNS = test system: U251 CNS
PC-3 prostate = test system: PC-3 prostate
SK-MEL-5 melanoma = test system: SK-MEL-5 melanoma
UACC-62 melanoma = test system: UACC-62 melanoma
LOX IMVI melanoma = test system: LOX IMVI melanoma
SK-MEL-28 melanoma = test system: SK-MEL-28 melanoma
SK-MEL-2 melanoma = test system: SK-MEL-2 melanoma
EKVX NSCLC = test system: EKVX NSCLC
SN12C renal = test system: SN12C renal
UO-31 renal = test system: UO-31 renal
TK-10 renal = test system: TK-10 renal
ACHN renal = test system: ACHN renal
CAKI-1 renal = test system: CAKI-1 renal
CCRF-CEM leukemia = test system: CCRF-CEM leukemia
MOLT-4 leukemia = test system: MOLT-4 leukemia
SR leukemia = test system: SR leukemia
A498 renal = test system: A498 renal

SMILES | growth (HT29 colon) | growth (SNB-75 CNS) | growth (SNB-19 CNS) | growth (U251 CNS) | growth (PC-3 prostate) | growth (SK-MEL-5 melanoma) | growth (UACC-62 melanoma) | growth (LOX IMVI melanoma) | growth (SK-MEL-28 melanoma) | growth (SK-MEL-2 melanoma) | growth (EKVX NSCLC) | growth (SN12C renal) | growth (UO-31 renal) | growth (TK-10 renal) [%] | growth (ACHN renal) [%] | growth (CAKI-1 renal) [%] | growth (CCRF-CEM leukemia) | growth (MOLT-4 leukemia) | growth (SR leukemia) | growth (A498 renal) [%]
Nc1nc(N=Nc2ccc(O)cc2)cc(=O)[nH]1 | 123% | 119% | 99.5% | 93.6% | 104% | 96.6% | 101% | 93.7% | 106% | 144% | 91.4% | 101% | 93.6% | 120 | 105 | 91.4 | 97.5% | 104% | 94.3% | –
COc1cc(Cc2cc(-c3ccc(Cl)cc3)n[nH]c2=O)ccc1O | 110% | 70.8% | 86.2% | 108% | 105% | 80.7% | 96.4% | 115% | 122% | 117% | -26% (active) | 98% | 83.9% | 157 | 109 | 132 | – | -59.9% (active) | -35.7% (active) | –
Cc1ccc(NC(=O)Nc2nc3ccccc3s2)cc1NC(=O)Nc1nc2ccccc2s1 | 90.1% | 61.5% | 92% | 77.2% | 44.5% | 79.6% | 86.6% | 91.7% | 101% | 98.5% | 99.1% | 86.9% | 66.8% | 111 | 83.7 | – | 74.2% | 82.4% | 55.5% | 93
CC12O[C@H](C[C@@H](O)[C@H]1O)n1c3ccccc3c3c4c(c5c6ccccc6n2c5c31)C(=O)N(CCCN)C4=O | 11.3% | 49.8% | 26.9% | 14.8% | 34% | 40.6% | 47.8% | 1.96% (active) | 92.1% | 50.3% | 54.9% | 36.2% | 57.6% | 38.8 | 79.4 | – | 11.2% | -3.13% (active) | 0.745% (active) | 42.3
CC(C)=CCc1cc(O)cc2c1OC(C=C(C)C)C1=C2C(=O)C2=C(NCCS2(=O)=O)C1=O (centres undefined) | -14.9% (active) | 18.5% | -44.5% (active) | -85% (active) | 10% | -96.7% (active) | -18.9% (active) | -56.2% (active) | -33.4% (active) | -28.9% (active) | -1.26% (active) | -59% (active) | 67.3% | 106 | 26.2 | – | 1.9% (active) | -34.5% (active) | 1.49% (active) | 50.2
Cc1cc(Cl)nc(N(CCCNc2ccnc3cc(Cl)ccc23)Cc2cccs2)n1 | 1.59% (active) | 55.6% | 42.9% | 8.68% (active) | 10.1% | -74.3% (active) | 10% | -1.18% (active) | 16.1% | 16.9% | 36.4% | 33% | 5.57% (active) | 28.4 | 25.8 | – | 2.62% (active) | -17.6% (active) | -21.3% (active) | 19.6
Cc1cc(N(CCCNc2ccnc3cc(Cl)ccc23)Cc2ccc3c(c2)OCO3)nc(N2CCOCC2)n1 | 3.19% (active) | 61.4% | 32.3% | 5.18% (active) | 27.1% | -88.1% (active) | 27.1% | -24.2% (active) | -44.7% (active) | 32.4% | 66.5% | 44.7% | 3.36% (active) | 13.9 | 14.3 | – | -8.38% (active) | -15.9% (active) | -27.7% (active) | 54.1
Clc1cccc(-c2nc(-c3cccs3)no2)c1 | 106% | 81.5% | 104% | 90.3% | 103% | 90.1% | 89.8% | 93.1% | 115% | 116% | 85.4% | 97.1% | 74.1% | 110 | 96.3 | 103 | 78.3% | 86.3% | 85.7% | –
CCCCCCNC(=O)Oc1ccc(/C(=C(/CC)Cc2ccccc2)c2ccc(OCCN3CCCCC3)cc2)cc1 | 20.3% | 80.2% | 85.9% | 69.3% | 73.2% | 84.5% | 99.5% | 96.8% | 96.4% | 91.3% | 85.1% | 80.7% | 60.4% | 93.7 | 100 | 96.9 | 66.7% | 55.2% | 0.769% (active) | –
COc1ccc(-c2cc(-c3ccc(N(C)C)cc3)c(C#N)c(N3CCCC3)n2)cc1 | 63.2% | 99.7% | 90.1% | 86% | 82.2% | 58.5% | 102% | 34.2% | 93.4% | 84% | 73.1% | 89.2% | 81.7% | 85.4 | 98.5 | – | – | 81.2% | 40.8% | 106
COc1ccccc1/C=C/C(=O)c1ccccc1 | 54.2% | 87.8% | 99.4% | 58.4% | 54.5% | 82.1% | 67.3% | 59.8% | 97.5% | 84% | 98.6% | 91.6% | 60.1% | 104 | 84.2 | – | 29% | 46% | 10.5% | 108
CC(C)=CCc1cc(O)cc2c1OC(C=C(C)C)C1=C2C(=O)C2=C(C1=O)S(=O)(=O)CCN2 (centres undefined) | 64.8% | 72.2% | 46.2% | -14.3% (active) | 6.32% (active) | 16.2% | 9.11% (active) | 4.91% (active) | 36.8% | 28.8% | 50.2% | -44.1% (active) | 54% | 122 | 73.1 | – | -11.9% (active) | -43.2% (active) | 3.79% (active) | 103
Cc1ccc(C(=O)Nc2cccc(F)c2)cc1NC(=O)C1(c2ncnc3[nH]ccc23)CC1 | 52.5% | 95.8% | 120% | 93.6% | 92.2% | 74.3% | 54.5% | 42.1% | 83.3% | 14.5% | 91.8% | 91.2% | 51.6% | 132 | 98.8 | – | – | 72.7% | 87.9% | 105
COC(=O)C1(C)Cc2cc(OC(C)=O)c(OC(C)=O)cc2N1 (centres undefined) | 79.8% | 82% | 105% | 81.5% | 64.7% | 76.3% | 56.6% | 66% | 100% | 85.2% | 92.2% | 88.8% | 32.3% | 87.9 | 27.3 | – | 24.1% | 56.6% | 1.05% (active) | 92.8
Cc1cc(N(CCCNc2ccnc3cc(Cl)ccc23)Cc2cccs2)nc(Cl)n1 | 7.06% (active) | 49.2% | 76.1% | 40% | 40.4% | -14.9% (active) | 47.5% | 8.99% (active) | 81.5% | 64.7% | 48% | 58.4% | 27.8% | 50.4 | 56.7 | – | – | 11.2% | 0.473% (active) | 28.5
Nc1nc(Nc2ccccc2)n[nH]1 | 105% | 90.6% | 94.6% | 100% | 116% | 106% | 90.7% | 100% | 109% | 103% | 95.8% | 101% | 82.3% | 101 | 89.7 | – | 97.7% | 106% | 102% | 108
CS(=O)(=O)Nc1cccc(-c2cc(-c3ccccc3Cl)c(C#N)c(N)n2)c1 | 15.6% | -26.4% (active) | 49% | 24.7% | 22.3% | 30.9% | 42.8% | 43.7% | 69.1% | 38.5% | 27% | 51.6% | 26% | 63.5 | 46.8 | 16.1 | 20.6% | 24.6% | 23.9% | –
